# Where “and” joins values, the source holds several entries; their conditions need not be identical. Equal values may be shown once. This is part of a sample that, as a whole, favours compounds with a hit. Of some 83,000 tested, about 20% had one in any assay.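 Activity criterion: percent growth below 10, measured after cells in 96-well plates were exposed to a single compound concentration for 48 hours.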 Calls of active or inactive are those of the source.
# Tested on: TK-10 renal
# Assay: NCI-60 one-dose screen, 48 h (100 = growth as untreated, 0 = no growth, -100 = all killed)
# Settings: 10 µM unless noted
row,SMILES,growth
1,O=[N+]([O-])c1ccccc1/C=N\Nc1ccccc1,118% (inactive) and 92.6% (inactive)
2,CCN(CC)CCNc1cc(-c2cccc(OC(F)(F)F)c2)nc2ccc(N3CCCC3)cc12,74.5% (inactive) and 19.1% (inactive) and 40.1% (inactive)
3,CC(=O)Nc1cc(S(=O)(=O)O)cc2cc(S(=O)(=O)O)c(N=Nc3ccccc3)c(O)c12,110% (inactive) and 98.4% (inactive)
4,CC(C)CNC(=O)c1ccccc1C(=O)NC1(C(=O)NCC(C)C)CCCC1,111% (inactive) and 114% (inactive)
5,COc1cc2nc(N3CCN(C(=O)C4COc5ccccc5O4)CC3)nc(N)c2cc1OC (centres undefined),86.4% (inactive) and 88.4% (inactive)
6,O=C(Cc1cccc2ccccc12)N/N=C/c1ccc2c(c1)CCC2,89.4% (inactive)
7,CC1=C(/C=C/C(C)=C/C=C/C(C)=C/C(=O)O)C(C)(C)CCC1,101% (inactive) and 99.5% (inactive) and 109% (inactive)
8,O=C(Nc1ccc(Br)cc1)c1cc(Br)ccc1O,9.29% (active) and 1.36% (active)
9,Cc1cc(-c2ccc(NS(=O)(=O)c3ccccc3)c(C)c2)ccc1NS(=O)(=O)c1ccccc1,83.4% (inactive) and 109% (inactive)
10,O=C(CCl)c1ccc2c(c1)Nc1ccccc1S2,95.5% (inactive)
11,CC1CCCc2sc3nc(NNC(=O)c4cnccn4)n(-c4ccccc4)c(=O)c3c21 (centres undefined),30.3% (inactive) and 37.9% (inactive)
12,Cc1cc(O)c(C(C)C)cc1N,123% (inactive) and 117% (inactive)
13,COc1ccc2cc3[n+](cc2c1OC)CCc1cc2c(cc1-3)OCO2,137% (inactive) and 98.3% (inactive)
14,COc1c(/C(C)=N/N=c2sc(C(C)=O)nn2-c2ccc(Cl)cc2)c(Oc2ccccc2)c(OC)c2occc12,124% (inactive) and 118% (inactive)
15,OC(COc1cccc2ccccc12)CN1CCN(c2ccc(Cl)cc2)CC1 (centres undefined),70.8% (inactive) and 101% (inactive)
16,CNc1ccc2nc3ccc(=[N+](C)C)cc-3sc2c1,-3.64% (active) and 17.3% (inactive)
17,CC1=NN(c2ccccc2)C(=O)C1C(=O)c1ccccc1 (centres undefined),107% (inactive)
18,OCCN1CCN(CCO)CC1,93.6% (inactive) and 107% (inactive) and 108% (inactive)
19,CC1=CCC2CC1C2(C)C (centres undefined),113% (inactive) and 119% (inactive)
20,COc1cc(/C=N/Nc2nc3c([nH]2)c(=O)n(C)c(=O)n3C)ccc1O,95.7% (inactive) and 93.1% (inactive)

row,SMILES,growth
1,S=C(S)N1CCCC1,96.5% (inactive) and 96.3% (inactive)
2,CC(=O)Oc1cc(C(=O)O)cc(OC(C)=O)c1OC(C)=O,115% (inactive) and 102% (inactive)
3,CCN(CC)C(=O)c1cccnc1,97.8% (inactive)
4,O=C(Nc1cccc(Cl)c1)c1cc2ccccc2cc1O,54.7% (inactive) and 26.8% (inactive)
5,Cn1c(SSc2ccc(-c3cccnc3)n2C)ccc1-c1cccnc1,117% (inactive) and 102% (inactive)
6,CN1CCN(CCC=C2c3ccccc3Sc3ccc(S(=O)(=O)N(C)C)cc32)CC1,70.5% (inactive) and 87.2% (inactive)
7,Oc1c(Cl)cc(Cl)cc1Sc1cc(Cl)cc(Cl)c1O,46.9% (inactive) and -11.2% (active) and 87.2% (inactive)
8,Cn1c(=O)n(-c2ccc(C(C)(C)C#N)cc2)c2c3cc(-c4cnc5ccccc5c4)ccc3ncc21,-27.5% (active) and -27.4% (active)
9,O=C(N/N=C/c1ccccc1)N/N=C/c1ccccc1,119% (inactive) and 110% (inactive)
10,COc1ccc(-c2cn[nH]c2-c2cc(OC)c(OC)c(OC)c2)cc1N,76.4% (inactive) and 91.4% (inactive)
11,C1CCCCNCCC1,125% (inactive)
12,COc1ccccc1C(C)=O,118% (inactive) and 99.4% (inactive)
13,NS(=O)(=O)c1cc2c(cc1Cl)NC(C(Cl)Cl)NS2(=O)=O (centres undefined),98.5% (inactive) and 121% (inactive)
14,O=C(Oc1cccc(OC(=O)c2ccccc2)c1)c1ccccc1,133% (inactive) and 85.7% (inactive)
15,CC1(c2ccc3ccccc3c2)CCC(=O)O1 (centres undefined),93.5% (inactive)
16,CC1=C(/C=C/C(C)=C/C=C/C(C)=C/C=N/NC(=S)NC(=S)N/N=C/C=C(C)/C=C/C=C(C)/C=C/C2=C(C)CCCC2(C)C)C(C)(C)CCC1,-8.64% (active) and -42.5% (active)
17,CCCCOc1cc(C(=O)NCCN(CC)CC)c2ccccc2n1,100% (inactive)
18,COc1cc2c(c(OC)c1OC)-c1ccc(OC)c(=O)cc1[C@@H](NC(C)=O)CC2,61.7% (inactive) and 52.7% (inactive)
19,CN1CCN(c2ccc3nc(-c4c(N)c5c(F)cccc5[nH]c4=O)[nH]c3c2)CC1,35.1% (inactive) and 45.8% (inactive)
